Compounds without any hit were thinned out: in the full panel of roughly 83,000, 20% have a hit.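 Single-dose data. Exposure time 48 hours. Values below 10 considered active.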 A number with no mark means an inactive call. Active and inactive are the calls of the source.
Assays:
Assay in all cases: NCI-60 one-dose screen, 48 h (100 = growth as untreated, 0 = no growth, -100 = all killed)
Conditions in all cases: 10 µM unless noted
[1] = tested on: NCI-H23 lung
[2] = tested on: NCI-H226 lung
[3] = tested on: NCI-H322M lung
[4] = tested on: HOP-62 NSCLC
[5] = tested on: NCI-H460 lung
[6] = tested on: NCI-H522 lung
[7] = tested on: A549/ATCC NSCLC
[8] = tested on: 786-0 renal
[9] = tested on: COLO 205 colon
[10] = tested on: DU-145 prostate
[11] = tested on: K-562 leukemia
[12] = tested on: MALME-3M melanoma
[13] = tested on: MDA-MB-231 breast
[14] = tested on: RXF 393 renal
[15] = tested on: SF-268 CNS
[16] = tested on: SF-295 CNS
[17] = tested on: SF-539 CNS
[18] = tested on: UACC-257 melanoma
[19] = tested on: M14 melanoma
[20] = tested on: HOP-92 NSCLC

Row | Structure (SMILES) | growth [1] | growth [2] | growth [3] | growth [4] | growth [5] | growth [6] | growth [7] | growth [8] | growth [9] | growth [10] | growth [11] | growth [12] | growth [13] | growth [14] | growth [15] | growth [16] | growth [17] | growth [18] | growth [19] | growth [20]
1 | Cc1ccc(-c2nc(Nc3ccccc3S(N)(=O)=O)c3ccccc3n2)cc1 | 68.2% | 59.1% | 80.2% | 86.8% | 70.2% | 81.4% | 71% | 32.1% | 98.7% | 77.6% | 46.1% | 97.7% | 21.6% | 51.1% | 70.1% | 94.4% | -11.9% (active) | 106% | 90.3% | 
2 | Cc1ccc(C(=O)NN2C(=O)/C(=C/C=C/c3ccc([N+](=O)[O-])o3)SC2=S)cc1 | -84% (active) | -95.6% (active) | -76.9% (active) | -70% (active) | -57.6% (active) | -90.7% (active) | -76.5% (active) | -86% (active) | -83.9% (active) | -100% (active) | 6.34% (active) | -98% (active) | -96.4% (active) | -90% (active) | -86.7% (active) | -87.6% (active) | -96.6% (active) | -81.5% (active) | -70.6% (active) | 
3 | CC(=O)NNc1ccc2nnc(-c3ccccc3)n2n1 | 96.6% | 105% | 102% | 116% | 106% | 109% | 102% | 104% | 104% | 103% |  | 98.5% | 106% | 101% | 95% | 104% | 103% | 109% | 98.8% | 109%
4 | C=C1CC[C@@H]2[C@]3(C)COC(c4cn[nH]c4-c4ccc(F)cc4)O[C@@H]3CC[C@@]2(C)[C@@H]1C/C=C1/C(=O)OCC1O (some centres undefined) | -67.3% (active) | -83.5% (active) | 44% | -10.7% (active) | -63.5% (active) | -59.7% (active) | -14.2% (active) | -89.2% (active) | -39.4% (active) | -23% (active) | -24.2% (active) | -44.7% (active) | -40.5% (active) | -86% (active) | 16.9% | -26.8% (active) | -83.2% (active) | -44.6% (active) | -63.4% (active) | 
5 | CC(=O)Nc1ccc(-n2cnc3ccc(-c4ccc(O)cc4)cc32)cc1 | 41.3% | 52.5% | 44% | 53% | 38.7% | 54% | 44% | 48.5% | 123% | 44.7% | 56.6% | 50.3% | 70.4% | 10.9% | 36.3% | 56% | 34.2% | 67.3% | 48.7% | 
6 | O=C(Cn1c2c(sc1=O)[C@H]1[C@@H](O)[C@@H](O)[C@H](O)[C@@H]1CS2)N1CCOCC1 | 105% | 101% | 107% | 92.7% | 106% | 91.7% | 106% | 98.7% | 116% | 112% | 106% | 98.8% | 106% | 117% | 97.7% | 105% | 96.8% | 110% | 112% | 
7 | COc1ccc2c(c1)c(/C=N/Nc1ccc3ccccc3n1)cn2C | 36.4% | 32.9% | 36.2% | 38.1% | -64.8% (active) | 3.83% (active) | 14.9% | -87% (active) | -82.7% (active) | 36.2% | -40.1% (active) | 12.6% | -23.1% (active) | 33.4% | 37.2% | -60.4% (active) | -36.2% (active) | 61.7% | -6.98% (active) | 
8 | CCCCSc1nc(Nc2ccc(S(N)(=O)=O)cc2)c(C#N)c(-c2cc(OC)c(OC)c(OC)c2)n1 | 82.9% | 59.3% | 75.1% | 81.4% | 35.9% | 63.2% | 32.2% | 57.1% | 39.8% | 54.1% | 3.62% (active) | 8.31% (active) | 42.5% | 32.8% | 60.7% | 24.2% | 38.1% | 61.7% | 33.3% | 
9 | Cn1cc(-c2cc(N)n3nc(-c4cn(C)c5ncccc45)cc3n2)c2cccnc21 | -33.1% (active) | 86.5% | 104% | 86.1% | 79.5% | 77% | 51.9% | 81.9% | 43.7% | 83.2% | 5.55% (active) | 97.3% | -22.4% (active) | 58.8% | 92.7% | 62.6% | 84.2% | 100% | 93.1% | 
10 | COc1ccc(C(=O)/C=C/c2cccc(Cl)c2)cc1S(N)(=O)=O | -10.4% (active) | 38.3% | 10.7% | -37.4% (active) | 3.05% (active) | -50.1% (active) | -81.7% (active) | -57.3% (active) | -65.1% (active) | -40.6% (active) |  | 27.6% | -4.13% (active) | -65.8% (active) | 7.86% (active) | -88.8% (active) | -80.6% (active) | -29.6% (active) | -10.5% (active) | 85.8%
11 | CN1CCN(c2ccc3c(c2)nc(NNC(=O)c2cnccn2)c2cccn23)CC1 | 1.16% (active) | -7.98% (active) | 27.7% | -24.4% (active) | 2.41% (active) | -16.7% (active) | 0.0581% (active) | -95.5% (active) | -64% (active) | -9.7% (active) |  | -24.5% (active) | -35.1% (active) | -65.1% (active) | 10.6% | -81.3% (active) | -41.3% (active) | -48.6% (active) | -78.1% (active) | -29.3% (active)
12 | CC(=O)c1cc(C(=O)c2ccccc2)n2c1ccc1ccccc12 | 105% | 94% | 94.3% | 87.5% | 111% | 97.4% | 108% | 98.7% | 110% | 128% | 94.4% | 131% | 78.4% | 93.1% | 110% | 106% | 82.5% | 118% | 101% | 
13 | COc1c(F)ccc(C(=O)Nc2ccc3nc(NC(=O)C4CCCN(S(=O)(=O)c5cccc(Br)c5)C4)sc3c2)c1F (centres undefined) | 96.3% | 88.4% | 94% | 107% | 80.3% | 78.9% | 75.6% | 70% | 86.4% | 91.4% | 60.2% | 99.4% | 90.7% | -3.33% (active) | 69.7% | 84.5% | 74.5% | 92.4% | 87.2% | 
14 | COc1c(F)ccc(C(=O)Nc2ccc3nc(NC(=O)C4CCCN(S(=O)(=O)c5ccc(C#N)cc5)C4)sc3c2)c1F (centres undefined) | 88.9% | 90.3% | 101% | 104% | 96.8% | 85.7% | 91.6% | 75.5% | 96.9% | 95.7% | 62.6% | 97.5% | 99.1% | 46.7% | 93.5% | 90.1% | 73.1% | 87.1% | 92.7% | 
15 | COc1ccc2[nH]c(=O)c(CSc3nccc(-c4ccc(OC)c(OC)c4)n3)cc2c1 | 35.4% | -13.2% (active) | 40.6% | 0.29% (active) | 18.1% | -17.4% (active) | 18.3% | 30.4% | 36.5% | 37.4% | 11.4% | -2.09% (active) | 6.47% (active) | -13.7% (active) | 28% | -30.4% (active) | 24.7% | 38.9% | 47.8% | 
16 | COc1c(F)ccc(C(=O)Nc2ccc3nc(NC(=O)C4CCCN(S(=O)(=O)c5cccc(Cl)c5)C4)sc3c2)c1F (centres undefined) | 88.9% | 77.3% | 87.2% | 103% | 82% | 79% | 68% | 61% | 86.2% | 90.5% | 53.8% | 97.6% | 87.9% | -6.85% (active) | 86.9% | 78.7% | 70.7% | 84.7% | 84.7% | 
